Screening results deposited in PubChem by NMMLSC.
Most compounds without a hit are left out; they make up all but 1.1% or so of the library.
CIT2-GFP yeast: modulators of TOR pathway CIT2-GFP in S. cerevisiae; S. cerevisiae CIT2-GFP strain, flow cytometry, 3 h; 100 means same as DMSO wells; GFP response vs DMSO, % at 10 µM; 320,000 compounds, 0.065% hits; AID 2029;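 active = GFP response relative to DMSO above a set limit, near the screen mean plus 3 SD, cut at about 150% in these data; inconclusive = Fewer than 70 cells measured for a yeast strain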;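 also: ratio of well median GFP fluorescence to mean of DMSO wells on the plate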
LAP4-GFP MLPCN: modulators of TOR pathway LAP4-GFP in S. cerevisiae | S. cerevisiae LAP4-GFP multiplex, flow cytometry GFP, 3 h; median GFP as percent of DMSO wells | GFP response vs DMSO, % at 10 µM | 320,000 compounds, 0.34% hits | AID 2023;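 active = GFP response vs DMSO above a set limit, about the screen mean plus 3 SD, cut at about 150% in these data; inconclusive = under 70 cell events counted for the yeast strain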
RPL19A TOR yeast: alters RPL19A-GFP fluorescence in TOR pathway yeast screen; S. cerevisiae RPL19A-GFP strain, flow cytometry, 3 h; hits give low values; 330,000 compounds, 0.3% hits; percent response vs DMSO, % at 10 µM;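 active = percent response vs DMSO below 50%; inconclusive = fewer than 70 events counted for the yeast strain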;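 also: median channel GFP fluorescence of the barcoded RPL19A-GFP strain; ratio of sample median GFP to plate DMSO average so 100% = DMSO; lower means less RPL19A-GFP as with rapamycin TOR inhibition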
AGP1 TOR yeast: yeast TOR pathway AGP1-GFP modulation. GFP response vs DMSO, % at 10 µM. S. cerevisiae AGP1-GFP multiplex flow cytometry, 3 h; GFP as percent of DMSO wells. 320,000 compounds, 0.02% hits;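 active = GFP response relative to DMSO above a set limit, near screen average plus 3 SD, cut at about 150% in these data; inconclusive = fewer than 70 cells counted for the yeast strain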;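 also: median GFP channel fluorescence of the gated AGP1 strain per well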
VLA-4 inh: inhibition in a human VLA-4 binding assay; P13612; 330,000 compounds, 0.2% hits; VLA-4 expressing cells, ligand binding flow cytometry; inhibition, % (about 7 µM as worked out from the volumes in the protocol); AID 2557; in the data active = inhibition above about 50%
Target sequence (P13612 whole entry, looked up): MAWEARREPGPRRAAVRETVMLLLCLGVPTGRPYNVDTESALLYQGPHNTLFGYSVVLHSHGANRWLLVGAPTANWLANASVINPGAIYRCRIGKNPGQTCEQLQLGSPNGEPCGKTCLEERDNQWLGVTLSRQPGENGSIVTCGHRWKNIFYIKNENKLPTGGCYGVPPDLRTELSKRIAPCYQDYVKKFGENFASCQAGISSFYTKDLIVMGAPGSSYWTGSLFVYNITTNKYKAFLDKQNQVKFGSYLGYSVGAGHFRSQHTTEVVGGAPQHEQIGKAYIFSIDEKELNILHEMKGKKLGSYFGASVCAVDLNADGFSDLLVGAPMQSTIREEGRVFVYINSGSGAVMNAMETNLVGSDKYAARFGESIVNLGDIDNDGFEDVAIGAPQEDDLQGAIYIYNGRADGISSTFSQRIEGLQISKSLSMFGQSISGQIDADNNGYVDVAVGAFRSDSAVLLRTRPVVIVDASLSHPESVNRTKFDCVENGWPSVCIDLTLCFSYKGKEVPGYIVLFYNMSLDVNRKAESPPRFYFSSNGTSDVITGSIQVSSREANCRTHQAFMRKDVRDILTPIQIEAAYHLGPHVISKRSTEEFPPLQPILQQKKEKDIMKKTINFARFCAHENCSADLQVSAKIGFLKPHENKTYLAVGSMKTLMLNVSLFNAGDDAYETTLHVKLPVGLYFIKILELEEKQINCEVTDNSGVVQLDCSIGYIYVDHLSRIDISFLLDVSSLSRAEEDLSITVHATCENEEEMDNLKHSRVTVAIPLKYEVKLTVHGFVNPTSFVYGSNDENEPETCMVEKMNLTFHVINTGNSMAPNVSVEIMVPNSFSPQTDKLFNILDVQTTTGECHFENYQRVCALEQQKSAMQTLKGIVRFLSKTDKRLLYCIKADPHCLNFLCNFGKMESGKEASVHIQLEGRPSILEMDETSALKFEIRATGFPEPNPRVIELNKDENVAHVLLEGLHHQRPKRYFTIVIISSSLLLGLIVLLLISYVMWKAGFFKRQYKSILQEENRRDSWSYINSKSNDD
MEP2 TOR yeast: alters MEP2-GFP fluorescence in TOR pathway yeast screen; GFP response vs DMSO, % at 10 µM; S. cerevisiae MEP2-GFP strain, flow cytometry GFP, 3 h; 100% = DMSO control level; 330,000 compounds, 0.51% hits;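 active = GFP response versus DMSO above a set limit, roughly screen mean plus 3 SD, cut at about 180% in these data; inconclusive = fewer than 70 cells counted for a yeast strain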;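 also: median GFP fluorescence of the barcode-gated MEP2-GFP cells per well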
LAP4 cherry2: reconfirmed LAP4-GFP TOR pathway modulator in yeast | shares compounds with LAP4-GFP MLPCN | S. cerevisiae LAP4-GFP strain, flow cytometry GFP, 3 h | GFP response vs DMSO, % at 10 µM | 590 compounds, 20% hits | AID 2621;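 active = GFP signal as percent of the solvent control above about 150%, meaning raised reporter expression, limit read from the data; inconclusive = fewer than 70 cells counted in the well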;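 also: ratio of well median GFP fluorescence to plate DMSO mean so 100% = DMSO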
MEP2 cherry2: yeast MEP2-GFP modulation, second cherry pick | shares compounds with LAP4-GFP MLPCN | S. cerevisiae MEP2-GFP strain, flow cytometry GFP, 3 h | GFP response vs DMSO, % at 10 µM | 590 compounds, 10% hits;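 active = GFP signal above 150% of the solvent control wells, that is a rise of more than half; inconclusive = fewer than 70 yeast cells counted in the well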;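 also: median channel GFP fluorescence of all gated yeast cells per well; ratio of median GFP to plate DMSO average so 100% = DMSO level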
RPL19A-GFP pick2: second confirmation of modulators of TOR reporter RPL19A-GFP in yeast | shares compounds with LAP4-GFP MLPCN | S. cerevisiae RPL19A-GFP strain, flow cytometry GFP, 3 h; hits give low values; 100% means same as DMSO wells | GFP response vs DMSO, % at 10 µM | 590 compounds, 3% hits;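 active = under 65% GFP response relative to DMSO; inconclusive = yeast strain with under 70 measured events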;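 also: median GFP channel fluorescence per well over the all cells gate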
CIT2-GFP pick2: yeast CIT2-GFP TOR reporter modulation, second cherry pick; shares compounds with LAP4-GFP MLPCN; S. cerevisiae CIT2-GFP strain, flow cytometry GFP, 3 h; DMSO control wells read 100%; GFP response vs DMSO, % at 10 µM; 590 compounds, 8% hits; AID 2624;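 active = GFP response vs DMSO above about 150%, limit read from the data; inconclusive = fewer than 70 events counted for a yeast strain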;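 also: median green fluorescence per well over all gated yeast cells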
AGP1-GFP pick2: second confirmation of modulators of TOR reporter AGP1-GFP in yeast; S. cerevisiae AGP1-GFP strain, flow cytometry GFP, 3 h; 590 tested, under 10 active; percent response vs DMSO, % at 10 µM; shares compounds with LAP4-GFP MLPCN;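 active = over 150 percent of DMSO response; inconclusive = yeast strain measured with under 70 events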;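 also: median GFP channel fluorescence over all cells without mother daughter split; sample median GFP divided by mean DMSO control so 100% equals DMSO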
s288c autofluor: compound is autofluorescent in yeast s288c cells; fluorescence change (kMESF span) at 33 µM; AID 2757; 610 tested, under 10 active; S. cerevisiae s288c, 520 nm autofluorescence, flow cytometry, 3 h; hits give high values; zero means same as solvent-only cells; shares compounds with LAP4-GFP MLPCN;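 active = fluorescence span over the dose series, or activity score, above about 33, limit read from the data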
TORC1 bypass gr: stops wildtype yeast growth while TORC1 bypass cells still grow | shares compounds with LAP4-GFP MLPCN | growth rating (0-3) at 30 µM | S. cerevisiae BY4741 spot growth rating, 48-72 h; hits give low values | AID 504456 | 120 tested, under 10 active;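 active = growth rating at most 1 for wild type yeast while the TORC1 bypass strain still grows fully, rated 3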
* hit, by the source's call.

For Cc1cc(C(=O)CN2C(=O)NC3(CCCc4ccccc43)C2=O)c(C)n1Cc1cccs1 (stereo not drawn) the results were CIT2-GFP yeast 103, LAP4-GFP MLPCN 100, RPL19A TOR yeast 104, AGP1 TOR yeast 106, VLA-4 inh 7 and MEP2 TOR yeast 113.
Screening Cn1cc(Br)c(-c2cccc(NC(=O)CCC(=O)O)c2)n1 returned CIT2-GFP yeast 95, LAP4-GFP MLPCN 109, RPL19A TOR yeast 98, AGP1 TOR yeast 103, VLA-4 inh -2 and MEP2 TOR yeast 93.
For Cc1ccc(C)c2sc(N3CCN(C(=O)c4ccc([N+](=O)[O-])o4)CC3)nc12 the results were CIT2-GFP yeast 91, LAP4-GFP MLPCN 110, RPL19A TOR yeast 97, AGP1 TOR yeast 107, VLA-4 inh 13 and MEP2 TOR yeast 120.
Screening C[C@H](CO)N1C[C@H](C)[C@@H](CN(C)Cc2ccc(C(=O)O)cc2)Oc2c(cccc2N(C)C)C1=O returned VLA-4 inh -4.
`CCOC(=O)c1cc2c(=O)n3cccc(C)c3nc2n(CC(C)C)c1=NC(=O)c1ccco1` gave CIT2-GFP yeast 90, LAP4-GFP MLPCN 107, RPL19A TOR yeast 90, AGP1 TOR yeast 103, VLA-4 inh -1 and MEP2 TOR yeast 100.
For O=C(Nc1ccc(Cl)cc1C(F)(F)F)c1ccc(Cl)cc1 the results were CIT2-GFP yeast 86, LAP4-GFP MLPCN 91, RPL19A TOR yeast 94, AGP1 TOR yeast 88, VLA-4 inh 17 and MEP2 TOR yeast 90.
Screening COc1ccc2c(c1)c1nnc(SC)nc1n2C returned CIT2-GFP yeast 73, LAP4-GFP MLPCN 103, RPL19A TOR yeast 54, AGP1 TOR yeast 60, VLA-4 inh 4, MEP2 TOR yeast 101, LAP4 cherry2 102, MEP2 cherry2 106, RPL19A-GFP pick2 53*, CIT2-GFP pick2 98, AGP1-GFP pick2 55 and s288c autofluor 0.7.
Screening CCOC(=O)N1CCN(C(=O)Cn2nc(C)n3nc(-c4ccc(CC)cc4)cc3c2=O)CC1 returned CIT2-GFP yeast 103, LAP4-GFP MLPCN 104, RPL19A TOR yeast 101, AGP1 TOR yeast 102, VLA-4 inh -1 and MEP2 TOR yeast 103.
`Cc1ccc(S(=O)(=O)CC(=O)Nc2ccc(S(=O)(=O)Nc3ccccn3)cc2)cc1` gave CIT2-GFP yeast 85, LAP4-GFP MLPCN 105, RPL19A TOR yeast 86, AGP1 TOR yeast 92, VLA-4 inh 9 and MEP2 TOR yeast 82.
Screening COc1ccc(-c2cn(Cc3ccc(C(N)=O)cc3)c(CCN)n2)cc1 returned CIT2-GFP yeast 101, LAP4-GFP MLPCN 98, RPL19A TOR yeast 103, AGP1 TOR yeast 104, VLA-4 inh 36 and MEP2 TOR yeast 102.
